PubChem BioAssay (NCI)
About 79,000 compounds went through this panel and 15% of them were active in at least one assay; those are over-represented in the sample as a whole. Rule as the data show it: active = growth inhibition above about 70%; inactive = the rest.

Key:
[1] = NCI Yeast Anticancer Drug Screen. Data for the rad50 strain (AID 155);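 also: 0% = growth of vehicle-only cultures of the same strain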; conditions: S. cerevisiae rad50 strain growth inhibition; at 50.0 µM; stronger effect = higher value
In short: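 Growth of the mutant yeast was measured after compound exposure and referenced to vehicle-treated cultures.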

[2] = NCI Yeast Anticancer Drug Screen. Data for the mec2-1 strain (AID 157); conditions: S. cerevisiae mec2-1 strain, at 50.0 µM, stronger effect = higher value
In short: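 Each compound was tested on mec2-1 yeast, a strain altered in DNA damage repair or cell cycle control. Growth inhibition is reported relative to vehicle.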

[3] = NCI Yeast Anticancer Drug Screen. Data for the sgs1 mgt1 strain (AID 161);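 also: 0% = growth of cultures given vehicle only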; conditions: S. cerevisiae sgs1 mgt1 strain, at 50.0 µM, stronger effect = higher value
In short: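 Mutant yeast exposed to compound; growth scored against vehicle-only wells.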

[4] = NCI Yeast Anticancer Drug Screen. Data for the cln2 rad14 strain (AID 165);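 also: 0% = growth equal to vehicle treated cultures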; conditions: S. cerevisiae cln2 rad14 strain, at 50.0 µM, stronger effect = higher value
In short: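 Test compounds were added to cln2 rad14 yeast cultures; inhibition of growth was then determined by comparison with vehicle treatment.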

[5] = NCI Yeast Anticancer Drug Screen. Data for the bub3 strain (AID 167); conditions: S. cerevisiae bub3 mutant strain, at 50.0 µM, stronger effect = higher value
In short: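 Whole-cell yeast assay. The mutant strain was incubated with compounds, and growth inhibition was determined by comparison with vehicle-treated cells.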

[6] = NCI Yeast Anticancer Drug Screen. Data for the mlh1 rad18 strain (AID 175); conditions: S. cerevisiae mlh1 rad18 strain growth inhibition; at 50.0 µM; stronger effect = higher value
In short: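 Inhibition values reflect reduced growth of mutant yeast versus vehicle-treated controls following compound exposure; the mutations affect DNA damage repair.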

Measured: growth inhibition

CCC1C(C)C=CN1c1nc(N)nc(NS(=O)(=O)c2cc(C)c(Cl)cc2S)n1 (stereo unspecified)
inactive: [1] -18.2% | [2] 2.5% | [3] 17.7% | [4] -1.9% | [5] 4.3% | [6] 12.2%

CC(C)C(CNC(=S)Nc1ccccc1)(c1ccccc1)c1ccccc1
inactive: [1] 6.9% | [2] 13.1% | [3] 5.25% | [4] 1.85% | [5] 8.95% | [6] 12.8%

CCOC(=O)C1Sc2c(c(=O)n(C)c3ccccc23)C1=O (stereo unspecified)
inactive: [1] 34.1% | [2] 36.6% | [3] 34.1% | [4] 40.7% | [5] -8.45% | [6] 41.2%

NC(=O)CCN(CCC(N)=O)c1ccc2c(c1)C(=O)c1ccccc1-2
inactive: [1] -7.3% | [2] -6.05% | [3] -8% | [4] -22.9% | [5] 15.5% | [6] -14.9%

CCCCC(c1nc2c(c3c1CCCC3)CCCC2)C(O)(C(F)(F)F)C(F)(F)F (stereo unspecified)
inactive: [1] 13.1% | [2] 7% | [3] 10.2% | [4] -4.15% | [5] -2.1% | [6] 16.4%

N#CN=C(N)NC(=O)/C=C/C=C/c1ccc(Cl)cc1
inactive: [1] 5.8% | [2] 16.8% | [3] 0.8% | [4] 9.8% | [5] 38% | [6] 24.8%

Cc1c(O)c([N+](=O)[O-])cc2c1OCOC2
inactive: [1] 3.8% | [2] 11.6% | [3] -3.15% | [4] -9.4% | [5] -17.5% | [6] 0%

CC(=O)Oc1ccc(O)c(C(=O)O)c1
inactive: [1] 1.8% | [2] -7.15% | [3] -4.95% | [4] -1.35% | [5] 0.2% | [6] 17.3%

Nc1cccc2c(S(=O)(=O)O)cccc12
inactive: [1] -2.9% | [2] -3.15% | [3] -11.9% | [4] -66.7% | [5] 0.3% | [6] 0.75%

CNc1ccc(OC)cc1S(=O)(=O)c1ccccc1[N+](=O)[O-]
inactive: [1] 2.25% | [2] -35.4% | [3] 35.6% | [4] 18.7% | [5] 4.75% | [6] -22.2%

CC(=O)NC(Cc1ccc(O)cc1)C(=O)O (stereo unspecified)
inactive: [1] 10.8% | [2] 5.25% | [3] -3.4% | [4] -19.4% | [5] -9.05% | [6] -3.45%

COc1cc2c(cc1OC)-c1c(C)c3ccc(OC)c(NCCO)c3c[n+]1CC2
inactive: [1] -43.2% | [2] -10% | [3] -29.7% | [4] -17% | [5] -0.4% | [6] -8.3%

N#CC(=C1CCCCC1)c1ccccc1
inactive: [1] -14.1% | [2] -21.2% | [3] -21.6% | [4] -5.75% | [5] -15.9% | [6] -27.1%

Cn1ncc2c(=S)[nH]c(=O)[nH]c21
inactive: [1] 3.7% | [2] -0.2% | [3] -1.1% | [4] -4.95% | [5] 1.05% | [6] -0.1%

COC(=O)c1ccc(CS(=O)(=O)c2ccccc2)cc1
inactive: [1] 2% | [2] -6.3% | [3] 4.6% | [4] 7.1% | [5] 14.7% | [6] -11.5%

[N-]=[N+]=Nc1ccccc1C(=O)NC(=O)Nc1ccccc1
inactive: [1] -14.1% | [2] 1.95% | [3] 5.5% | [4] -19.2% | [5] 2.45% | [6] -2.1%

O=C1CC23CC(=O)CC2(C1)c1ccccc1C3=O (stereo unspecified)
inactive: [1] 11.1% | [2] -11.8% | [3] 4.65% | [4] 6.2% | [5] 3.05% | [6] 13.7%

CCCCCCC(=O)N1CC(C)OC(C)C1 (stereo unspecified)
inactive: [1] 0.6% | [2] -6.4% | [3] 2.4% | [4] 0.1% | [5] -14.7% | [6] 4.8%

CC(C)CC(NC(=O)CN)C(=O)O (stereo unspecified)
inactive: [1] -1.85% | [2] 2.4% | [3] -1.1% | [4] -7.2% | [5] -6% | [6] -0.85%

O=c1cc(-c2ccccc2)oc2c(N=Nc3ccccc3)ccc(O)c12
inactive: [1] 33.8% | [2] -14.8% | [3] 22.9% | [4] 25.4% | [5] 22.4% | [6] -11.5%

CC(=O)OCc1ccnc2ccc(OC(C)=O)cc12
inactive: [1] 0.05% | [2] 15.4% | [3] -6.4% | [4] -8.75% | [5] -5.2% | [6] 2.75%
